From PubChem BioAssay
APOBEC3A inh: APOBEC3A ssDNA deaminase inhibitors, primary screen, selectivity assay for APOBEC3G inhibitor project, biochemical, FAM/TAMRA oligo cleavage fluorescence | DNA dC->dU-editing enzyme APOBEC-3A (Homo sapiens), P31941 | recombinant A3A, FAM/TAMRA ssDNA deamination fluorescence | inhibition, % at 20 µM | 0.41% of 330,000 active;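 active = at least 40% inhibition at 20 µM here, with at most 30% in a related deaminase screen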
GC-A act: GC-A stimulated cGMP production enhancers – HEK293 GC-A cells, cGMP TR-FRET, EC30 ANP, primary screen | 0% at EC30 ANP, 100% saturating ANP | activation, % at 10 µM | 0.14% of 370,000 active | AID 1671463, 2021; in the data active = activation above about 40%
Target sequence (P16066 whole entry, looked up): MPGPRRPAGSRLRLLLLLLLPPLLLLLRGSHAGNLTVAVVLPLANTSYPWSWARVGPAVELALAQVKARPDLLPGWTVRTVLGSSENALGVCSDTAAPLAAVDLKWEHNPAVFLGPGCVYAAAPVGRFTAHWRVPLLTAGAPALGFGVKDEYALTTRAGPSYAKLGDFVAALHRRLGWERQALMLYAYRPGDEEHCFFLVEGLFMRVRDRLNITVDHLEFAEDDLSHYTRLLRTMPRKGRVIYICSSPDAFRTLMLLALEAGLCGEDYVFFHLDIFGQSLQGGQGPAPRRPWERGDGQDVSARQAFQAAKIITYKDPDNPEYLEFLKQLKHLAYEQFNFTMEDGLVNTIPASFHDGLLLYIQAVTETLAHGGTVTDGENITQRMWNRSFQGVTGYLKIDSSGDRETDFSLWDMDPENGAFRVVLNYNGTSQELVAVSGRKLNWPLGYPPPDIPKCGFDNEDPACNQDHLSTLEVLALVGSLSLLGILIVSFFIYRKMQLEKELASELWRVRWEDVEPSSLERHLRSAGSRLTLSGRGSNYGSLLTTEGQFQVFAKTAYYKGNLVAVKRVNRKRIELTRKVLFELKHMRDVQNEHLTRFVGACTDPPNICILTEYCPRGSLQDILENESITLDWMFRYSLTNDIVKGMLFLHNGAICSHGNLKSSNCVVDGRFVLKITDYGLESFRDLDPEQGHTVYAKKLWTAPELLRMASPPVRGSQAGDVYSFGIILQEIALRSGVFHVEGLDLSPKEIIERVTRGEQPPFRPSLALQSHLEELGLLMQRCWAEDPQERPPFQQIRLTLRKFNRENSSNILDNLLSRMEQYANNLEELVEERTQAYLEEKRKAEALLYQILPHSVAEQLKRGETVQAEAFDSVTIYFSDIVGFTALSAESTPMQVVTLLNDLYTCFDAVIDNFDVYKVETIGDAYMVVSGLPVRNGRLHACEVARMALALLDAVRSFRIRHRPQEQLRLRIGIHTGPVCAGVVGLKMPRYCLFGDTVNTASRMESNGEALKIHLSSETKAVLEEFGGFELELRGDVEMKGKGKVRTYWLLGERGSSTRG
NPR2 activator: human GC-B receptor activators, primary screen, HEK293 GC-B cells, cGMP TR-FRET, EC30 CNP; 0% at EC30 CNP, 100% saturating CNP; Atrial natriuretic peptide receptor 2 (Homo sapiens), P20594; activation, % at 10 µM; 0.11% of 370,000 active;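 active = activation at 10 µM reaching about 35% in either raw or pattern-adjusted values, limit read from the data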
A3G deaminase: APOBEC3G DNA deaminase inhibitors, primary screen, biochemical, fluorescence, single-stranded DNA substrate, uHTS | recombinant A3G, ssDNA deamination FAM/TAMRA fluorescence | inhibition, % at 20 µM | 0.28% of 330,000 active | AID 493012, 2011;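 active = inhibition of at least 40% at 20 µM, with no more than 30% in the related APOBEC3A deaminase screen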
Neddyl block: inhibitors of cullin neddylation, primary screen, biochemical, TR-FRET, uHTS, NAE and Ubc12; NEDD8-conjugating enzyme Ubc12 (Homo sapiens) + NEDD8-activating enzyme E1 regulatory …; inhibition, % at 25 µM; 0.58% of 360,000 active; AID 651699, 2012; in the data active = inhibition above about 36%
PfGluPho inh: PfG6PD enzyme inhibitors, primary screen, biochemical, fluorescence intensity, uHTS | PfGluPho enzyme, NADPH resazurin-diaphorase fluorescence | glucose-6-phosphate dehydrogenase-6-phosphogluconolactonase (Plasmodium falciparum 3D7) | inhibition, % at 20 µM | AID 504690, 2011 | 0.78% of 350,000 active;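 active = inhibition reaching at least a set limit at 20 µM in the primary screen, cut at about 59% in these data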
Neddyl conf: blockade of NEDD8 conjugation to cullin – biochemical, TR-FRET, single concentration, confirmation. shares compounds with Neddyl block. TR-FRET cullin neddylation biochemical assay. calls only at 25 µM. 13% of 1,800 active. AID 652217, 2013; in the data active = inhibition above about 40%;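 note: neddylation substrate is the cullin 1 ring ligase complex with SKP2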
Each line names hits and unclear results; the compound was inactive in the other large screens (follow-up assays come after a bar, where shown). Rows were chosen to be rich in hits. Some 2% of all compounds tested hit in one or more screens of this group.

Cc1cccn2c(=O)c3cc(C(=O)NC4CCCC4)sc3nc12	Neddyl block 63.7
COc1ccc2[nH]c(C(=O)O)c(NS(=O)(=O)c3ccc(C)cc3C)c2c1	Neddyl block 48.4
CCOC(=O)c1cccc(NC(=O)CN(C)S(=O)(=O)c2cc(OC)ccc2OC)c1	none (no result: APOBEC3A inh, A3G deaminase, Neddyl block, PfGluPho inh)
Cc1cccn2c(=O)c3cc(C(=O)N4CCCC(C)C4)sc3nc12 (stereo unspecified)	Neddyl block 54.4 | Neddyl conf inactive
O=C(NNC(=O)C1C2CCCCC21)c1coc(=O)c(Br)c1 (stereo unspecified)	Neddyl block 38.6 | Neddyl conf inactive
COC(=O)c1cccc(OC[C@@H](O)CN2CCC(C(O)(c3ccccc3)c3ccccc3)CC2)c1	none (no result: APOBEC3A inh, A3G deaminase, Neddyl block, PfGluPho inh)
COC(=O)[C@]12C[C@H](CC(=O)NCCc3ccccc3OC)C(=O)N(Cc3ccc(Cl)cc3Cl)C1=C[C@H](COCc1ccccc1)O[C@@H]2C	none (no result: APOBEC3A inh, A3G deaminase, Neddyl block, PfGluPho inh)
CC(C)CC(=O)Nc1nnc(S(=O)(=O)N(C)Cc2ccco2)s1	none (no result: GC-A act, NPR2 activator)
O=C(NC1CCCC1)c1cc2c(=O)n3ccccc3nc2s1	none (not shown: Neddyl block)
CCn1c(CSc2nc3ccccc3[nH]2)nc2cc(C(=O)O)ccc21	Neddyl block 47.7
Cc1cccc(C)c1NC(=O)C(c1ccncc1)n1c(=O)c(-c2ccccc2)nc2ccccc21 (stereo unspecified)	Neddyl block 62.0 (no result: APOBEC3A inh, A3G deaminase, PfGluPho inh) | Neddyl conf active
COc1cccc(/C=C/C(=O)OCC(=O)Nc2nnc(-c3ccccc3)o2)c1	Neddyl block 47.4 (no result: GC-A act, NPR2 activator) | Neddyl conf inactive
Cc1cc(C)cc(-c2c(C(=O)c3ccc(Br)cc3)[nH]c(N)c2C(=O)NCc2ccc(Cl)cc2)c1	none (no result: APOBEC3A inh, A3G deaminase, Neddyl block, PfGluPho inh)
Cc1ccc2c(c1)C1CN(C)CCC1N2C(=O)COc1ccc(N(C)C(=O)C(C)(C)C)cc1 (stereo unspecified)	none
COc1ccc(CN[C@@H]2CC[C@@]34CCCN3C(=O)CCC[C@H]4C2)cc1OC	none (no result: APOBEC3A inh, A3G deaminase, Neddyl block, PfGluPho inh)
CN(C(=O)CNC(=O)c1ccccc1OCC(=O)Nc1ccc(Br)cc1)c1ccccc1	none (no result: APOBEC3A inh, A3G deaminase, Neddyl block, PfGluPho inh)
CCOC(=O)Cc1c(C)nc2c(-c3ccccc3)c[nH]n2c1=O	none (not shown: Neddyl block)
CCCCCNC(=O)C(C1CC1)n1c(=O)c(-c2ccccc2)nc2ccccc21 (stereo unspecified)	Neddyl block 45.2 (not shown: APOBEC3A inh, A3G deaminase, PfGluPho inh)
COC(=O)c1ccccc1NC(=O)c1cc[n+]([O-])cc1	none
O=C(O)c1cccc(N/N=C/c2sc(N3CCOCC3)nc2-c2ccccc2)c1	Neddyl block 41.0
COc1ccc2c(C(=O)CN3CCSCC3)c[nH]c2c1	Neddyl block 38.7 | Neddyl conf inactive
C/C(=N\NC(=O)c1ccc(NS(=O)(=O)c2cccs2)cc1)c1ccc(O)cc1O	Neddyl block 42.1
CC(NC(=O)C1=CC=CN2CCS(=O)(=O)N=C12)c1ccc(Cl)c(Cl)c1 (stereo unspecified)	Neddyl block 43.6 | Neddyl conf active
O=C(NC1CCCCC1)C(CCc1ccccc1)n1c(=O)c(-c2ccccc2)nc2ccccc21 (stereo unspecified)	none (no result: APOBEC3A inh, A3G deaminase, PfGluPho inh)
O=C(NC1CCCCC1)C(c1ccc(C(F)(F)F)cc1)n1c(=O)c(-c2ccccc2)nc2ccccc21 (stereo unspecified)	Neddyl block 41.2 (no result: APOBEC3A inh, A3G deaminase, PfGluPho inh) | Neddyl conf inactive
COc1ccc(C(=O)Nc2ccc(NC(=O)c3cccs3)cc2)cc1Cl	Neddyl block 40.3 | Neddyl conf inactive
COc1ccc(CN2CC(=O)N(c3ccccc3C)C2=S)cc1OC	none
CC(C)N1CCCCC(NC(=O)c2cccc(F)c2)C1=O (stereo unspecified)	none (no result: APOBEC3A inh, A3G deaminase, Neddyl block, PfGluPho inh)
CC1(C)Cc2c(sc(NC(=O)c3ccc4c(c3)OCCO4)c2C(N)=O)C(C)(C)N1	Neddyl block 39.8 | Neddyl conf inactive
